Several values for one entry are separate records, joined by “and”; a condition that tells them apart may be missing. Equal entries are not always repeated. Records with an inconclusive call do not appear. A call without a number means that no potency is given here. Activity calls are given as the source filed them. Unless noted, the call rests on the fitted dose curve; in most records, active means well fitted curve in the direction sought with a large enough effect; inconclusive means small, poorly fitted or top-dose-only effect, or another doubt; inactive means no such curve, though single readings can be large; an effect the other way counts as inactive or inconclusive.
Tests used:
[1] = qHTS assay for measurement of the activity of small molecule inhibitors on Zika virus induced Caspase-3 activity in human iPSC derived neural progenitor cells (hNPCs) (AID 1224857); further: nearly all actives have a fitted effect of over 65% in size; further: potency means the concentration at half of the fitted maximal effect
Procedure, shortened: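 hNPCs seeded 350 cells/well, cultured 16–20 h; compounds added 1 h before ZIKV (2 FFU/cell), 37 C 6 h. Caspase-Glo 3/7 luminescence after 30 min RT; % inhibition from induction scaled to uninfected (0%) and infected (100%) wells.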

[2] = qHTS assay for cell viability of HEK293 cells (AID 743288); conditions: ATP luminescence (CellTiter-Glo), 18 h; max response: stronger effect = lower value; further: nearly all actives have a fitted effect of over 50% in size
Procedure, shortened: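 After 18 h compound exposure at 37 C, parental HEK293 cells (2,000/well) are lysed with CellTiter-Glo and luminescence is read following 30 min at room temperature.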

[3] = qHTS assay for cell viability of the p53RE-bla HCT-116 cell line (AID 743292); further: nearly all actives have a fitted effect of over 55% in size
Procedure, shortened: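 Viability of compound-treated p53RE-bla HCT-116 cells is taken from ATP-dependent luciferase luminescence. Treatment lasts 16 h at 37 C after a 5 h settling period; detection follows 30 min at room temperature.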

[4] = qHTS profiling for inhibitors of Plasmodium falciparum (3D7) proliferation (AID 743322; call rule not given here;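 further: infected erythrocytes exposed to compound for 72 h before lysis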); conditions: P. falciparum 3D7 proliferation; at 28.7 µM (top of the series) unless noted
Procedure, shortened: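 Parasite DNA was quantified by SYBR Green I fluorescence (ex 485, em 535 nm) after overnight lysis in saponin/Triton buffer at room temperature. Cultures at 0.3% parasitemia and 2.5% hematocrit were first exposed to compound for 72 h at 37 C; signals were normalised to artemisinin (0.29 uM) and vehicle wells.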

[5] = qHTS profiling for inhibitors of Plasmodium falciparum (DD2) proliferation (AID 743323; call rule not given here); conditions: lower = more inhibition; at 28.7 µM (top of the series) unless noted
Procedure, shortened: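 1536-well qHTS; infected RBCs 0.3% parasitemia/2.5% Hct final; cpd 72 h 37 C 5% CO2; lysis buffer + SYBR Green I, o/n RT dark; FI 485/535; norm. to 0.29 uM artemisinin and DMSO, plate-stack corrected.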

[6] = qHTS profiling for inhibitors of Plasmodium falciparum (HB3) proliferation (AID 743324); conditions: Plasmodium falciparum HB3 blood-stage proliferation; at 28.7 µM (top of the series) unless noted
Procedure, shortened: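 SYBR Green fluorescence (485 ex/535 em) of lysed cultures, incubated overnight at room temperature in the dark, quantifies parasite DNA. Infected erythrocytes at 0.3% parasitemia and 2.5% hematocrit were exposed 72 h; values normalized to DMSO and 0.29 uM artemisinin controls.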

## O=C(CCc1ccncc1)NNC(=O)N1Cc2ccccc2Oc2ccc(Cl)cc21
[1]
  Potency: inactive

## Cn1c(=O)c2[nH]c(-c3ccccc3)nc2n(C)c1=O
[1]
  Potency: inactive

## COc1ccc(/C=C/c2nc(NCCCN(C)C)c3ccccc3n2)cc1
[1]
  Potency: inactive

## O=c1[nH]c2ccccc2n1CCCN1CCN(C(c2ccccc2)c2ccccc2)CC1
[1]
  Potency: inactive

## Nc1nc(Cl)nc2c1ncn2[C@@H]1O[C@H](CO)C(O)[C@H]1O (stereo partly drawn)
[1]
  Potency: inactive

## COCCOc1cc2ncnc(Cl)c2cc1OCCOC
[1]
  Potency: inactive

## Oc1cc2c(cc1O)CN(C(=S)NCCc1ccc(Cl)cc1)CCC2
[1]
  Potency: inactive

## OC[C@H]1O[C@@H](n2cnc3c(NC4CCCC4)ncnc32)[C@H](O)C1O (stereo partly drawn)
[1]
  Potency: inactive

## CCN(CC)CCCCNc1ncc2cc(-c3c(Cl)cccc3Cl)c(NC(=O)NC(C)(C)C)nc2n1
[1]
  Potency: inactive

## N#C/C(=C\c1ccc(-c2cc(Cl)ccc2Cl)o1)C(=O)Nc1cccc2ncccc12
[1]
  Potency: inactive

## Nc1nc(SCc2ccc([N+](=O)[O-])cc2)c2ncn([C@@H]3O[C@H](CO)C(O)[C@H]3O)c2n1 (stereo partly drawn)
[1]
  Potency: inactive

## O=C(O)CNC(=O)C(CS)Cc1ccccc1 (stereo not drawn)
[1]
  Potency: inactive

## C=C[C@H]1CN2CC[C@@H]1C[C@H]2[C@H](O)c1ccnc2ccc(OC)cc12
[1]
  Potency: inactive

## COc1ccc(C(=O)/C(Cc2cc(OC)c(OC)c(OC)c2)=C(\C(=O)O)c2ccc3c(c2)OCO3)cc1
[1]
  Potency: inactive

## CN(C)c1nc(N)c(C(=O)N=C(N)N)nc1Cl
[1]
  Potency: inactive

## CC[C@H]1OC(=O)[C@H](C)[C@@H](O[C@H]2C[C@@](C)(OC)[C@@H](O)[C@H](C)O2)[C@H](C)[C@@H](O[C@@H]2O[C@H](C)C[C@H](NC)[C@H]2O)[C@](C)(O)C[C@@H](C)CN(C)[C@H](C)[C@@H](O)[C@]1(C)O
[1]
  Potency: inactive

## C=C/C(C)=C/[C@@]1(C)SC(=O)C(C)=C1O
[1]
  Potency: inactive

## NCCCS(=O)(=O)O
[1]
  Potency: inactive

## CC1CN(S(=O)(=O)c2cccc3cnccc23)CCN1 (stereo not drawn)
[1]
  Potency: inactive

## COC(=O)C1=C(C)NC(C)=C(C(=O)OC)C1c1cccc(NC(=O)NCCCN2CCC(c3cccc(OC)c3)CC2)c1
[1]
  Potency: inactive

## NC(N)=NC(=O)c1nc(Cl)c(N2CCCCCC2)nc1N
[1]
  Potency: inactive

## Oc1c(Br)cc(Br)c2cccnc12
[1]
  Potency: inactive

## O=c1[nH]c2cc(C(F)(F)F)ccc2n1-c1cc(C(F)(F)F)ccc1O
[1]
  Potency: inactive

## OC[C@H]1O[C@@H](n2cnc3c(NC4CCCCC4)ncnc32)[C@H](O)[C@@H]1O
[1]
  Potency: inactive

## COC(=O)c1c(C)[nH]c(C)c1C(=O)c1ccccc1Cc1ccccc1
[1]
  Potency: inactive

## CO/N=C(\C(=O)N[C@@H]1C(=O)N2C(C(=O)O)=C(COC(C)=O)CS[C@H]12)c1csc(N)n1 (stereo in doubt)
[1]
  Potency: inactive

## CC(C)(NS(=O)(=O)c1ccc(Oc2ccc(F)cc2)cc1)C(=O)NO
[1]
  Potency: inactive

## O=C1NC(=O)/C(=C/c2ccc(-c3ccc(F)cc3O)o2)S1
[1]
  Potency: 10 µM (active)

## N=C(N)N
[1]
  Potency: inactive

## O=C(O)CCCC[C@@H]1CCSS1
[1]
  Potency: inactive

## O=[N+]([O-])c1ccc(CSc2ncnc3c2ncn3[C@@H]2O[C@H](CO)C(O)[C@H]2O)cc1 (stereo partly drawn)
[1]
  Potency: inactive

## COc1ccc(/C=C2\COc3ccc(C)cc3C2=O)cc1O
[1]
  Potency: inactive

## CN(CCCOc1ccc(Cc2ccccc2)cc1)CCC(=O)O
[1]
  Potency: inactive

## COc1cc(SC)ccc1C(=O)N1CCC(Cc2ccccc2)CC1
[1]
  Potency: inactive

## O=C(O)c1cc([N+](=O)[O-])ccc1NCCCc1ccccc1
[1]
  Potency: 10 µM (active)

## O=C(O)/C=C\C(=O)O
[2]
  max response: 5.88% (inactive)
[3]
  Potency: inactive

## CC1(C)CCC=[N+]1[O-]
[1]
  Potency: inactive

## O=C(O)c1cc(=O)c2ccccc2[nH]1
[1]
  Potency: inactive

## C=CCc1cccc(/C=N/NC(=O)CN2CCN(Cc3ccccc3)CC2)c1O
[4]
  remaining parasite growth % (stronger effect = lower value): 16.2%
[5]
  activity, percent of control: 11.8%
[6]
  remaining proliferation (% of control), lower = more inhibition: 9.08%
[1]
  Potency: inactive

## CC1(C)S[C@@H]2[C@H](NC(=O)[C@H](N)c3ccccc3)C(=O)N2[C@H]1C(=O)O
[2]
  max response: 1.44% (inactive)
[3]
  Potency: inactive
[1]
  Potency: inactive

## Cc1ccc(O)c(N=Nc2ccccc2)n1
[1]
  Potency: 0.891 µM (active)

## Cc1cc(NC2CCCCC2)nc(-n2nc(C)cc2C)n1
[1]
  Potency: inactive

## O=C(CCCCCN1CCN(c2ccccc2-c2ccccc2)CC1)NC1CCCc2ccccc21 (stereo not drawn)
[1]
  Potency: inactive

## N=c1ccn2c(n1)O[C@H]1C(O)[C@@H](CO)O[C@H]12 (stereo partly drawn)
[1]
  Potency: inactive

## O=C(c1cc(O)c(O)c([N+](=O)[O-])c1)c1ccccc1F
[1]
  Potency: inactive

## O=C(Nc1ccc(C(=O)O)c(O)c1)c1ccccc1
[1]
  Potency: inactive

## O=C(NOCC1CC1)c1cc(Br)c(F)c(F)c1Nc1ccc(I)cc1Cl
[1]
  Potency: inactive

## CCCCCCCCc1ccc(-c2ccc(C(=O)O)cc2)cc1
[1]
  Potency: inactive

## CCCCCCCCCCCCCCCC(=O)OC(CC(=O)O)C[N+](C)(C)C (stereo not drawn)
[1]
  Potency: inactive

## N[C@@H](CC(=O)O)C(=O)O
[1]
  Potency: inactive

## Cc1cc(NC(=O)Nc2ccc3c(ccn3C)c2)sn1
[1]
  Potency: inactive

## O=C1NC(=O)c2c1c(-c1ccccc1)cc1[nH]c3ccc(O)cc3c21
[1]
  Potency: inactive

## CCCC(CCC)C(=O)OC1CC2CCC(C1)[N+]2(C)C (stereo not drawn)
[1]
  Potency: inactive

## NC[C@@H]1O[C@H](C23CC4CC(CC(C4)C2)C3)Cc2c1ccc(O)c2O
[1]
  Potency: inactive

## O=c1cc(-c2ccccc2)oc2ccccc12
[2]
  max response: -12.4% (inactive) and -11.5% (inactive)
[3]
  Potency: inactive
[1]
  Potency: 35.5 µM (active)

## CC(C)NCC(O)COc1cccc2ccccc12 (stereo not drawn)
[2]
  max response: 1.78% (inactive) and -12.1% (inactive)
[3]
  Potency: inactive
[1]
  Potency: inactive

## CC(C)NC[C@H](O)COc1cccc2[nH]ccc12
[1]
  Potency: inactive

## CCCCCCCCCCCCCCCCCC(=O)O
[2]
  max response: -8.42% (inactive) and -6.66% (inactive) and -3.76% (inactive)
[3]
  Potency: inactive
[1]
  Potency: inactive

## CC(C)(C)c1nnc(NS(=O)(=O)c2ccc(N)cc2)s1
[1]
  Potency: inactive

## Nc1nc2ccc([N+](=O)[O-])cc2s1
[2]
  max response: 6.78% (inactive)
[3]
  Potency: inactive
[1]
  Potency: 10 µM (active)

## NC[C@H]1O[C@@H](n2cnc3c(N)ncnc32)[C@H](O)[C@@H]1O
[1]
  Potency: inactive

## CN1CC(=O)N/C1=N/C(=O)Nc1cccc(Cl)c1
[4]
  remaining parasite growth % (stronger effect = lower value): 102%
[5]
  activity, percent of control: 106%
[1]
  Potency: 11.2 µM (active)
